Experimental data from PubChem BioAssay (EPA / NIEHS).
Active and inactive are the calls of the source. Rule for the calls: active = hit-call score of the fitted dose curve at least 0.9, where 1 is the maximum; inactive = score below 0.9.

Assays:
Conditions in all cases: mRNA level, 48 h; actives raise or lower the signal
[1] = read-out: Potassium channel subfamily K member 1 (KCNK1), KCNK1 (gene 3775); experiment: LTEA_HepaRG_KCNK1: Life Technologies and Expression Analysis (LTEA) Assay for Potassium channel subfamily K member 1 (KCNK1) using HepaRG (AID 2283511)
In short: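 Gain or loss of KCNK1 mRNA is the read-out, quantified by qRT-PCR against three housekeeping genes after 48 h chemical treatment of human HepaRG liver cells. Concentrations ran from 100 uM downward in half-log steps, vehicle 0.5% DMSO.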

[2] = read-out: Keratin 19 (KRT19), KRT19 (gene 3880); experiment: LTEA_HepaRG_KRT19: Life Technologies and Expression Analysis (LTEA) Assay for Keratin 19 (KRT19) using HepaRG (AID 2283512)
In short: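 Readout is qRT-PCR of KRT19 mRNA, normalized to ACTB, GAPDH and POLR2A, from HepaRG cells treated 48 h with eight-point half-log dilutions topping at 100 uM. Activity in either direction is scored relative to 0.5% DMSO vehicle.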

[3] = read-out: JUN Transcription Factor, JUN (gene 3725); experiment: LTEA_HepaRG_JUN: Life Technologies and Expression Analysis (LTEA) Assay for JUN Transcription Factor using HepaRG (AID 2283513)
In short: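 Cells plated 48 h, medium switched to serum-free induction medium, then dosed 48 h (100 uM top, half-log dilutions, 0.5% DMSO). RNA isolated; JUN measured by qRT-PCR against three housekeeping genes; gain or loss fitted relative to DMSO.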

[4] = read-out: Lipase C (LIPC), LIPC (gene 3990); experiment: LTEA_HepaRG_LIPC: Life Technologies and Expression Analysis (LTEA) Assay for Lipase C (LIPC) using HepaRG (AID 2283514)
In short: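 Read-out is LIPC transcript level by TaqMan qRT-PCR, normalized to three housekeeping genes, after 48 h chemical treatment of human HepaRG liver cells. Curves span eight concentrations topping at 100 uM; activity in either direction scored relative to 0.5% DMSO.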

[5] = read-out: Lipoprotein lipase (LPL), LPL (gene 4023); experiment: LTEA_HepaRG_LPL: Life Technologies and Expression Analysis (LTEA) Assay for Lipoprotein lipase (LPL) using HepaRG (AID 2283515)
In short: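 Read-out is LPL transcript level by qRT-PCR, normalized to three housekeeping genes and fitted bidirectionally against the DMSO control. Human HepaRG cells received chemicals for 48 h at up to 100 uM.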

[6] = read-out: MicroRNA 122 (MIR122), gene 406906; experiment: LTEA_HepaRG_MIR122: Life Technologies and Expression Analysis (LTEA) Assay for MicroRNA 122 (MIR122) using HepaRG (AID 2283516); note: the transcript read is the microRNA miR-122
In short: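 HepaRG plated 48 h, switched to serum-free induction medium, then treated in duplicate for 48 h (100 uM top, half-log steps, 0.5% DMSO vehicle). RNA isolated, qRT-PCR performed, concentration-response fitted both directions relative to DMSO.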

[7] = read-out: matrix metalloproteinase-10 (MMP10), MMP10 (gene 4319); experiment: LTEA_HepaRG_MMP10: Life Technologies and Expression Analysis (LTEA) Assay for matrix metalloproteinase-10 (MMP10) using HepaRG (AID 2283517)
In short: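 Gain or loss of MMP10 mRNA is fitted relative to the 0.5% DMSO vehicle. The human hepatic line HepaRG receives a 48-hour serum-free exposure, in duplicate, with a maximum concentration of 100 uM.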

[8] = read-out: MYC, MYC (gene 4609); experiment: LTEA_HepaRG_MYC: Life Technologies and Expression Analysis (LTEA) Assay for MYC using HepaRG (AID 2283518)
In short: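 Expression changes were scored by TaqMan qRT-PCR with ACTB, GAPDH and POLR2A normalization. Cultures in serum-free induction medium received duplicate 8-point concentration series, highest 100 uM, for 48 h; DMSO (0.5%) served as baseline.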

[9] = read-out: matrix metalloproteinase-3 (MMP3), MMP3 (gene 4314); experiment: LTEA_HepaRG_MMP3: Life Technologies and Expression Analysis (LTEA) Assay for matrix metalloproteinase-3 (MMP3) using HepaRG (AID 2283519)
In short: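 HepaRG, human; 48 h dosing, 8 conc. (max 100 uM, half-log), duplicate, 0.5% DMSO. Readout: MMP3 transcript by Fluidigm TaqMan qRT-PCR, ACTB/GAPDH/POLR2A-normalised. Gain or loss fitted vs DMSO.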

[10] = read-out: Paternally Expressed 10 (PEG10), PEG10 (gene 23089); experiment: LTEA_HepaRG_PEG10: Life Technologies and Expression Analysis (LTEA) Assay for Paternally Expressed 10 (PEG10) using HepaRG (AID 2283520)
In short: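 HepaRG, 48 h post-plating → serum-free induction medium → 48 h chemical exposure (duplicate, 8-pt, max 100 uM, half-log, 0.5% DMSO) → lysis in RLT → TaqMan qRT-PCR for PEG10, ACTB/GAPDH/POLR2A normalisation.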

[11] = read-out: Protein phosphatase 2A (PPP2R4), PTPA (gene 5524); experiment: LTEA_HepaRG_PPP2R4: Life Technologies and Expression Analysis (LTEA) Assay for Protein phosphatase 2A (PPP2R4) using HepaRG (AID 2283522)
In short: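 Readout is PPP2R4 transcript level by microfluidic qRT-PCR after 48 h chemical treatment of human HepaRG liver cells. Concentrations spanned 100 uM downward in half-log steps; gain or loss of signal was fitted relative to DMSO.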

[12] = read-out: Phosphatase and tensin (PTEN), PTEN (gene 5728); experiment: LTEA_HepaRG_PTEN: Life Technologies and Expression Analysis (LTEA) Assay for Phosphatase and tensin (PTEN) using HepaRG (AID 2283523)
In short: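 Read-out is PTEN transcript level by multiplexed TaqMan qRT-PCR after 48 h chemical treatment of human HepaRG cultures in serum-free induction medium. Concentrations spanned 100 uM downward in half-log steps, 0.5% DMSO throughout; activity fitted in both directions against vehicle.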

[13] = read-out: solute carrier (SLC22A1), SLC22A1 (gene 6580); experiment: LTEA_HepaRG_SLC22A1: Life Technologies and Expression Analysis (LTEA) Assay for solute carrier (SLC22A1) using HepaRG (AID 2283524);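 for AC50: differentiated human HepaRG liver cells in serum-free induction medium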
In short: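 HepaRG (human liver line), 48 h dosing in serum-free induction medium; 8 conc., half-log down from 100 uM, 0.5% DMSO vehicle, duplicates. Endpoint: SLC22A1 mRNA, qRT-PCR, housekeeping-normalized; gain/loss fit vs DMSO.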

[14] = read-out: Pyruvate Dehydrogenase Kinase 4 (PDK4), PDK4 (gene 5166); experiment: LTEA_HepaRG_PDK4: Life Technologies and Expression Analysis (LTEA) Assay for Pyruvate Dehydrogenase Kinase 4 (PDK4) using HepaRG (AID 2283525)
In short: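 In this multiplexed human HepaRG expression assay, cells are treated 48 h with test chemicals across an eight-point range starting at 100 uM. PDK4 mRNA changes, normalized to ACTB/GAPDH/POLR2A, are fitted in both directions relative to vehicle.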

[15] = read-out: Nuclear factor erythroid 2-related factor 2 (Homo sapiens) (UniProt Q16236); experiment: LTEA_HepaRG_NFE2L2: Life Technologies and Expression Analysis (LTEA) Assay for Nuclear factor erythroid 2-related factor 2 (NFE2L2) Transcription Factor using HepaRG (AID 2283527)
In short: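 Transcript level of NFE2L2 is the read-out, measured by microfluidic TaqMan qRT-PCR and normalized to three housekeeping genes. Human HepaRG cultures received test chemical for 48 h at up to 100 uM in half-log steps. Gain or loss of signal is fitted relative to 0.5% DMSO.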

[16] = read-out: succinate dehydrogenase complex iron sulfur subunit B (SDHB), SDHB (gene 6390); experiment: LTEA_HepaRG_SDHB: Life Technologies and Expression Analysis (LTEA) Assay for succinate dehydrogenase complex iron sulfur subunit B (SDHB) using HepaRG (AID 2283528)
In short: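 SDHB transcript level read by TaqMan qRT-PCR, housekeeping-normalised (ACTB, GAPDH, POLR2A), after 48 h chemical treatment of plated HepaRG cells; eight concentrations top 100 uM, half-log steps, 0.5% DMSO, duplicates; fitted both directions against DMSO.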

[17] = read-out: Signal transducer and activator of transcription 3 (Homo sapiens) (UniProt P40763); experiment: LTEA_HepaRG_STAT3: Life Technologies and Expression Analysis (LTEA) Assay for Signal transducer and activator of transcription (STAT3) using HepaRG (AID 2283529)
In short: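 Read-out is STAT3 mRNA level by qRT-PCR, normalized to three housekeeping genes, in human HepaRG liver cells treated for 48 h. Concentrations ran from 100 uM downward in half-log steps; curves were fitted for gain or loss relative to 0.5% DMSO.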

[18] = read-out: solute carrier (SLCO1B1), SLCO1B1 (gene 10599); experiment: LTEA_HepaRG_SLCO1B1: Life Technologies and Expression Analysis (LTEA) Assay for solute carrier (SLCO1B1) using HepaRG (AID 2283530)
In short: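 Human HepaRG cultures treated for 48 h with an eight-concentration half-log series topping at 100 uM; SLCO1B1 measured by qRT-PCR and fitted bidirectionally relative to DMSO.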

[19] = read-out: Nuclear factor NF-kappa-B p105 subunit (Homo sapiens) (UniProt P19838); experiment: LTEA_HepaRG_NFKB1: Life Technologies and Expression Analysis (LTEA) Assay for Nuclear Factor Kappa B Subunit 1 (NFKB1) using HepaRG (AID 2283521);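 note: differentiated human HepaRG liver cells in serum-free induction medium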
In short: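 NFKB1 transcript was measured by TaqMan qRT-PCR on Fluidigm arrays, normalised to three housekeeping genes and fitted in both directions against 0.5% DMSO. HepaRG cells were dosed in duplicate for 48 h in serum-free induction medium, eight half-log steps from 100 uM.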

[20] = read-out: NAD(P)H dehydrogenase [quinone] 1 (NQO1), NQO1 (gene 1728); experiment: LTEA_HepaRG_NQO1: Life Technologies and Expression Analysis (LTEA) Assay for NAD(P)H dehydrogenase [quinone] 1 (NQO1) using HepaRG (AID 2283526)
In short: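 HepaRG, 48 h post-plating → serum-free induction medium → test chemical 48 h (duplicate, 100 uM top, half-log x8, 0.5% DMSO) → RNA isolation → qRT-PCR, ACTB/GAPDH/POLR2A normalization; bidirectional curve fit vs DMSO baseline.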

Measured: AC50

Sequence of Nuclear factor NF-kappa-B p105 subunit (Homo sapiens) (P19838 whole entry, looked up): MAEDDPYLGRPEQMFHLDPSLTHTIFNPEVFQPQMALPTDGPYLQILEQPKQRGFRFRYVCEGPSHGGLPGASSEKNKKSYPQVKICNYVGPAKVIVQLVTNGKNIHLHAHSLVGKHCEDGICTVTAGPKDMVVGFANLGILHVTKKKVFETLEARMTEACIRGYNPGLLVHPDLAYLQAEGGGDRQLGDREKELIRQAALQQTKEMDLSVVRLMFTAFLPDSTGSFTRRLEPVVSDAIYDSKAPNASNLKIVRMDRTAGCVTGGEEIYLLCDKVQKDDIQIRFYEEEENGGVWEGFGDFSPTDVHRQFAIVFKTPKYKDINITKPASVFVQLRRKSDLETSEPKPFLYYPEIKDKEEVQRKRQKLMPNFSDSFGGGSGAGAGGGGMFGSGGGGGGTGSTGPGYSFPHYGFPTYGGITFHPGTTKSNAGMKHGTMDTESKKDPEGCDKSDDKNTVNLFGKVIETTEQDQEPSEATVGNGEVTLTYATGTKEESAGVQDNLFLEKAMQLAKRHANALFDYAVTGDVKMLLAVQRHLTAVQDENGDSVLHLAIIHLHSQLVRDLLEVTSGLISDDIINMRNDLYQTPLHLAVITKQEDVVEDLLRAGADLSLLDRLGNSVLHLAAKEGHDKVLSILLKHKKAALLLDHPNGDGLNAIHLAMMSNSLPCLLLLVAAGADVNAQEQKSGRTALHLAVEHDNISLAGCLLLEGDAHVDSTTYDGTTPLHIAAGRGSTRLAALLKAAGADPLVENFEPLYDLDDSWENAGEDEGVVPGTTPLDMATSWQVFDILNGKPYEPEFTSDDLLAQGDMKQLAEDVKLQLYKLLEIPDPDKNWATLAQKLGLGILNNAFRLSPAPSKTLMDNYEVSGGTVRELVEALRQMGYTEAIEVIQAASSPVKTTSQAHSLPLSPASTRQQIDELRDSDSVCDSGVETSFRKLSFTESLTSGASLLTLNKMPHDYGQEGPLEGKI
Sequence of Signal transducer and activator of transcription 3 (Homo sapiens) (P40763 whole entry, looked up): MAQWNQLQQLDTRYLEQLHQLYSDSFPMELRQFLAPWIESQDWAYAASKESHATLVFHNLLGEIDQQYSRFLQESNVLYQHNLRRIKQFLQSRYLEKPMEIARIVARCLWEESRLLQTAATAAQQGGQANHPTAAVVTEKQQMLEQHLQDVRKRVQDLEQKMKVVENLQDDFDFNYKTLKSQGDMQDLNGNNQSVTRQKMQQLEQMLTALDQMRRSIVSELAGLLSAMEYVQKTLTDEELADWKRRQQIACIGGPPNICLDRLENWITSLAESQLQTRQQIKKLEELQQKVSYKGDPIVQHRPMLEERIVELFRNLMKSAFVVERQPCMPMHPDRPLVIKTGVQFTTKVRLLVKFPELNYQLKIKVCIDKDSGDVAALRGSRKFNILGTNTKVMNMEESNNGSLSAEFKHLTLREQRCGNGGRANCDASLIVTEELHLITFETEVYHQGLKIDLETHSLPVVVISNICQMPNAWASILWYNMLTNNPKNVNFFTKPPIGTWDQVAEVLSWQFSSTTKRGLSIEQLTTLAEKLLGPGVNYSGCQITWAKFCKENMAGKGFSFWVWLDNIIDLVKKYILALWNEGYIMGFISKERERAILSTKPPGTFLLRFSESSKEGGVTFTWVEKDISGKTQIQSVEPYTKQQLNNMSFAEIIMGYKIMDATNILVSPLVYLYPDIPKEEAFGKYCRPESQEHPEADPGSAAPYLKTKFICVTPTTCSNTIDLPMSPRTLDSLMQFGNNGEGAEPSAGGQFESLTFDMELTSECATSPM
Sequence of Nuclear factor erythroid 2-related factor 2 (Homo sapiens) (Q16236 whole entry, looked up): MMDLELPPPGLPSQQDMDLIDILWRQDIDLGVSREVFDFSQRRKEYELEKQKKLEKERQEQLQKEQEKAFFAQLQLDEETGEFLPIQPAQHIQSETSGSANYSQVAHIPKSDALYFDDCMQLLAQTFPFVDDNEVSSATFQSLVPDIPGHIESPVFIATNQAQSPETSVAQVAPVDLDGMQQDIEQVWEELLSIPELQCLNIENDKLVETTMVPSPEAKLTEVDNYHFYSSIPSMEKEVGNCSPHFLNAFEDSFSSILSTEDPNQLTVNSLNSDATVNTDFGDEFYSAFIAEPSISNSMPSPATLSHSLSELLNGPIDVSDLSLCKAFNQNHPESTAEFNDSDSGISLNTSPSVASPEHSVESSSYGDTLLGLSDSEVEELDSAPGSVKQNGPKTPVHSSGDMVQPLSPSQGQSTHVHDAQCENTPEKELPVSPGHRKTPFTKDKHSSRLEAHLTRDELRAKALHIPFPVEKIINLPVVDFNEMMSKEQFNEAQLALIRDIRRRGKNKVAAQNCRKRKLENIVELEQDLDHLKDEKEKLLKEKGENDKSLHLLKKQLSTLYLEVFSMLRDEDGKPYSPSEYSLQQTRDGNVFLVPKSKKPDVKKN

COCC(=O)N(c1c(C)cccc1C)C(C)C(=O)OC (configuration not stated)
not listed: [19] | [20]
inactive: all other assays above

CC(C)=CC1C(C(=O)OCc2coc(Cc3ccccc3)c2)C1(C)C (configuration not stated)
active: [14] 50 µM
inactive: all other assays above

CCCCC(C#N)(Cn1cncn1)c1ccc(Cl)cc1 (configuration not stated)
active: [9] 73.1 µM
not listed: [19] | [20]
inactive: all other assays above

Nc1c(Cl)c(Cl)nc(C(=O)O)c1Cl
inactive: all assays above

CC(C)Nc1nc(Cl)nc(NC(C)C)n1
active: [10] 27.2 µM
not listed: [18] | [19] | [20]
inactive: all other assays above

CCOC(=O)C(C)OC(=O)c1cc(Oc2ccc(C(F)(F)F)cc2Cl)ccc1[N+](=O)[O-] (configuration not stated)
active: [2] 13.3 µM | [10] 9.92 µM | [14] 14.3 µM
not listed: [9]
inactive: all other assays above

CN=C=S
inactive: all assays above

Nc1c(Cl)c(F)nc(OCC(=O)O)c1Cl
not listed: [3]
inactive: all other assays above

Clc1nc(Cl)nc(Nc2ccccc2Cl)n1
not listed: [20]
inactive: all other assays above

CCN(CC)C(=O)C(C)Oc1cccc2ccccc12 (configuration not stated)
active: [2] 50 µM | [4] 69.6 µM | [6] 81.1 µM | [9] 76.2 µM | [10] 76.5 µM | [13] 70.1 µM
not listed: [19]
inactive: all other assays above

O=c1n(Cl)c(=O)n(Cl)c(=O)n1Cl
inactive: all assays above

CCC(C)n1c(=O)[nH]c(C)c(Br)c1=O (configuration not stated)
inactive: [1] | [3] | [7] | [9] | [19] | [11] | [12] | [16]
active: [2] 11.8 µM | [4] 23.3 µM | [5] 14.4 µM | [6] 10.4 µM | [8] 24.8 µM | [10] 21.1 µM | [13] 19.2 µM | [14] 50 µM | [15] 7.04 µM | [17] 31.8 µM | [18] 29 µM

CC1(C)C(C(=O)OC(C#N)c2cccc(Oc3ccccc3)c2)C1(C)C (configuration not stated)
inactive: all assays above

CCCC(=NOCC)C1=C(O)CC(CC(C)SCC)CC1=O (configuration not stated)
not listed: [20]
inactive: all other assays above
